Results: the supplement of paper PMC6555819

Tests used:
Test in all cases: PBM binding z-score (relative to random genomic background probes); higher = stronger binding; sequences stand for … in GC…GCGATTGACAGCGTAGAATGAAGG
[1] = system: PPARg:RXRa DBDmut IVT, anti-RXR (DBD mutation: RXRa K156A/R161A, NR concentration 270 nM, RXRa partner concentration 90 nM)
Method in brief: (§1)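 Binding buffer was PBS pH 7.4 with 2% milk, 0.02% Triton X-100, 1 mM DTT, 0.2 mg/mL BSA and 0.4 mg/ml salmon testes DNA. In it, ligand-free nuclear receptor dimers were incubated 1 h on custom Agilent 4×180K protein-binding microarrays carrying double-stranded probes. Antibodies against each partner (one per run) detected binding, and z-scores were calculated against random background probes after regression normalization of scanned fluorescence.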

[2] = system: PPARg:RXRa IVT, anti-PPARg (NR concentration 270 nM, RXRa partner concentration 90 nM)
Method in brief: as §1

[3] = system: PPARg DBDmut:RXRa IVT, anti-PPARg (DBD mutation: PPARg1 K132A/R137A, NR concentration 270 nM, RXRa partner concentration 90 nM)
Method in brief: as §1

[4] = system: PPARg DBDmut IVT, anti-PPARg (DBD mutation: PPARg1 K132A/R137A, NR concentration 270 nM)
Method in brief: as §1

[5] = system: PPARg homodimer (NR concentration 180 nM)
Method in brief: as §1

[6] = system: PXR:RXRa (NR concentration 270 nM, RXRa partner concentration 90 nM)
Method in brief: as §1

[7] = system: PXR homodimer (NR concentration 270 nM)
Method in brief: as §1

[8] = system: RARa:RXR (NR concentration 270 nM, RXRa partner concentration 90 nM)
Method in brief: as §1

[9] = system: RARa homodimer (NR concentration 270 nM)
Method in brief: as §1

[10] = system: RARb:RXRa (NR concentration 270 nM, RXRa partner concentration 90 nM)
Method in brief: as §1

[11] = system: RARb homodimer (NR concentration 270 nM)
Method in brief: as §1

[12] = system: RARg:RXRa (NR concentration 270 nM, RXRa partner concentration 90 nM)
Method in brief: as §1

[13] = system: RARg homodimer (NR concentration 270 nM)
Method in brief: as §1

[14] = system: RXRa DBDmut IVT, anti-RXR (DBD mutation: RXRa K156A/R161A, NR concentration 90 nM)
Method in brief: as §1

[15] = system: RXRa homodimer (NR concentration 180 nM)
Method in brief: as §1

[16] = system: THRa:RXRa (NR concentration 90 nM, RXRa partner concentration 90 nM)
Method in brief: as §1

[17] = system: THRa homodimer (NR concentration 90 nM)
Method in brief: as §1

[18] = system: VDR homodimer (NR concentration 270 nM)
Method in brief: as §1

Sequence | PBM binding z-score [1] | PBM binding z-score [2] | PBM binding z-score [3] | PBM binding z-score [4] | PBM binding z-score [5] | PBM binding z-score [6] | PBM binding z-score [7] | PBM binding z-score [8] | PBM binding z-score [9] | PBM binding z-score [10] | PBM binding z-score [11] | PBM binding z-score [12] | PBM binding z-score [13] | PBM binding z-score [14] | PBM binding z-score [15] | PBM binding z-score [16] | PBM binding z-score [17] | PBM binding z-score [18]
TCTCGGAGCACACGAAGGTCAGAGCTTTCCAGAG | 0.43 | 0.198 | -0.909 | -1.03 | 0.396 | 1.12 | -1.04 | 1.49 | -1.5 | 2.39 | 2.66 | 2.84 | 1.83 | -0.242 | 1.7 | 1.35 | -0.853 | -0.73
TAGCCTAGGTCATCGGGCCAGTATAGTACGCATC | 1.44 | 3.19 | 0.181 | -0.303 | 1.03 | 1.81 | -0.265 | 2.58 | -0.0244 | 3.9 | 3.22 | 4.32 | 4.38 | 0.957 | 3.29 | 2.96 | 1.16 | 0.811
TCATATAGGTATAGGTGAAAGTCGAACGATATGA | 2.01 | 1.55 | 0.818 | 1.13 | 0.0595 | 0.316 | 0.0974 | 0.665 | 0.0245 | 0.587 | 0.405 | 0.646 | 0.511 | 0.538 | 1.13 | 0.242 | -0.544 | -0.127
ATCGAAACGTCGAGGTGAGTATAGAGAAAGGGAA | -1 | 0.225 | 0.306 | 0.714 | -0.637 | -0.126 | -0.0991 | 0.0247 | -0.11 | 0.508 | -0.0564 | 0.238 | 0.317 | -0.787 | 0.266 | 1.03 | -0.0731 | -0.175
TCTATTAGTTCAAGGGCAACCGACGAGTCCGTTT | 2.36 | 1.14 | 0.61 | 1.22 | 1.87 | 2.28 | 2.5 | 1.55 | 1.41 | 3.08 | 2.81 | 2.08 | 2.62 | 2.6 | 1.58 | 1.92 | 1.36 | 3.41
TCACATAGGTAAAAGGTGAAAGTCGGTGTGGTAA | 2.98 | 3.19 | 0.93 | 0.575 | 1.93 | 1.81 | 0.153 | 3.24 | 0.922 | 1.92 | 1.98 | 2.02 | 0.992 | 1.3 | 3.3 | 1.72 | 0.0653 | -0.0676
GCTTGTAGATCAAAGTTAAGAAAGACTAAGCTAA | 0.918 | 0.871 | -0.419 | 0.433 | -0.72 | -0.462 | -0.397 | -0.522 | -0.688 | -0.479 | -0.8 | -0.501 | -0.292 | -0.0516 | -0.495 | -0.445 | -1.4 | -0.623
CAAACTAGGTGACCGGAAGGTCAAAGTCCGCATG | 7.47 | 7.68 | 2.87 | 3.33 | 3.59 | 4.49 | 1.01 | 5.41 | 0.811 | 3.81 | 4.4 | 5.38 | 3.94 | 0.562 | 3.89 | 3.57 | 1.86 | 2.49
CCTAGTTGGTCAAGGTCACACGCGCTATAGGTAC | 2.5 | 3.82 | 0.145 | 0.325 | 2.68 | 4.09 | 2.6 | 4.13 | 1.78 | 4.39 | 4.39 | 4.76 | 4.72 | 2.18 | 4.7 | 4.17 | 4.19 | 3.41
TGTCAAAGTTCAGAGGTAACGTAAGTATCCACAC | -0.368 | 3.54 | 0.775 | 1.39 | 2.26 | 3.39 | 0.858 | 3.43 | 0.97 | 4.36 | 3.02 | 4.64 | 4.84 | 3.01 | 4.22 | 2.53 | 0.262 | 2.11
ACTAGTTGGTCAGCTGAGGTCATACACAATTCGG | 1.47 | 2.35 | 1.46 | 1.13 | 3.38 | 5.65 | 3.46 | 4.45 | 0.98 | 3.15 | 3.89 | 3.68 | 3.38 | 1.89 | 3.86 | 4.94 | 4.75 | 4.31
CGAACTAGATCATTGACAGGACAGTGAATAGTAA | 1.8 | 0.856 | 0.569 | 0.266 | 0.538 | 0.285 | -0.0589 | 0.3 | 0.92 | 0.0179 | 0.278 | 0.201 | 0.25 | 0.0168 | 0.337 | 0.239 | 0.557 | 0.205
ATCTCTAGCTAACAAGTTCAGTGAAAGAGAGGAC | -0.615 | 0.373 | 0.64 | 1.17 | 0.988 | 1.36 | 1.62 | 0.744 | 1.13 | 1.15 | 1.31 | 0.734 | 0.987 | 0.511 | 0.529 | 1 | 0.651 | 2.47
TCATATAGGTAAAGGTGAAAGTCGAACGATATGA | 3.76 | 4.23 | 1.81 | 1.2 | 1.04 | 1.13 | -0.047 | 1.71 | 0.402 | 2.1 | 1.71 | 1.65 | 1.43 | 0.845 | 2.33 | 1.38 | -0.106 | 0.236
